Data: PubChem BioAssay
Activity calls are given as the source filed them.

How the values were obtained:
[1] = system: PRMT1 (protein arginine N-methyltransferase 1); test: small molecules binding arginine methyltransferase PRMT1 – biochemical, small-molecule microarray, 635 nm fluorescence, primary screen (AID 1088); conditions: higher = more signal;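 further: binding of Prmt1 protein to compounds spotted on small-molecule microarray slides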
[2] = growth effects on S. cerevisiae YJM789 – YJM789 clinical isolate, OD600, 24 h, basal, primary screen (AID 1089); conditions: higher = more signal, called active from +8 up or from −8 down;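 further: growth of clinical yeast isolate S. cerevisiae YJM 789 seeded 1000 cells per well; test concentration not given here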
[3] = S. pombe growth modifiers, basal conditions – strain 972, OD600, 24 h, no modulator, primary screen (AID 1090);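 further: basal condition with compound alone and no growth modifier present; test concentration not given here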; conditions: S. pombe 972 growth, higher = more signal, called active from +8 up or from −8 down
[4] = budding yeast growth modifiers under rapamycin – strain BY4716, OD600, 96 h, primary screen (AID 1091); further: test concentration not given here; conditions: S. cerevisiae BY4716 + rapamycin, higher = more signal, called active from +8 up or from −8 down
[5] = target: Torsin-1A-interacting protein 2 (Homo sapiens) (UniProt Q8NFQ8); test: small molecules binding lysate-expressed LULL1 – cell lysate, human LULL1 lysate, 635/667 nm fluorescence, primary screen (AID 1092); conditions: small-molecule microarray, hLULL1 lysate binding, 635 nm fluorescence; higher = more signal;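 further: probe is lysate of COS7 cells overexpressing human LULL1; score merges per-feature 667 nm fluorescence with signal-to-noise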
[6] = optical density change of DRC41 E. coli – strain DRC41, OD650, 24 h, E. coli filamentation project, primary screen (AID 1093);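 further: MC1000 strain lacking acrAB efflux and sulA so SOS filamentation is blocked; test concentration not given here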; conditions: E. coli DRC41 growth, higher = more signal, called active from +8 up or from −8 down
[7] = probe aLefty2 binding to arrayed compounds – biochemical, biotinylated probe, 635/667 nm fluorescence, primary screen (AID 1094); conditions: small-molecule microarray, higher = more signal;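 further: score merges spot fluorescence near 667 nm with spot signal-to-noise ratio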
[8] = system: Noggin (protein binding on small-molecule microarray); test: small molecules binding Noggin protein – biochemical, 635/667 nm fluorescence, primary screen (AID 1095); conditions: 635 nm fluorescence, higher = more signal;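 further: score merges 667 nm feature fluorescence with signal to noise over triplicate slides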
[9] = target: Neurogenic locus notch homolog protein 3 (Homo sapiens) (UniProt Q9UM47); test: small molecules binding NOTCH3 protein – biochemical, 635/667 nm fluorescence, primary screen (AID 1096); conditions: small-molecule microarray, 635 nm fluorescence, higher = more signal
[10] = probe aEGFR binding to arrayed compounds – biochemical, biotinylated probe, 635/667 nm fluorescence, primary screen (AID 1097); conditions: small-molecule microarray, higher = more signal;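 further: probe is a biotinylated anti-EGFR antibody binding compounds printed on slides; score combines fluorescence near 667 nm and signal to noise of each spot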

Sequence of Torsin-1A-interacting protein 2 (Homo sapiens) (Q8NFQ8 whole entry, looked up): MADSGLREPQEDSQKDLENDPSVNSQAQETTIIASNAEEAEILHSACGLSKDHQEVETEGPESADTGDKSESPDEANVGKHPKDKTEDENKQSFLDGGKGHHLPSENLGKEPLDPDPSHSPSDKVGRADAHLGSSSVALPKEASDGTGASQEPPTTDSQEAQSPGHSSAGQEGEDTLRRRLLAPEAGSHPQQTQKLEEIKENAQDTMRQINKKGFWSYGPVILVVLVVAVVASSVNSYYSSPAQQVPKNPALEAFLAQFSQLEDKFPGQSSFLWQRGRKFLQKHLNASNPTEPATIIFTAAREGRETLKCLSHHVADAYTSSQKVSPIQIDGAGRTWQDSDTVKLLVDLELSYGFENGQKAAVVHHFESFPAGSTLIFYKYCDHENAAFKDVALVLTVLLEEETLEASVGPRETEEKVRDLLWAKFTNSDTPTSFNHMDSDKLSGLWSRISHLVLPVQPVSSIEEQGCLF
Sequence of Neurogenic locus notch homolog protein 3 (Homo sapiens) (Q9UM47 whole entry, looked up): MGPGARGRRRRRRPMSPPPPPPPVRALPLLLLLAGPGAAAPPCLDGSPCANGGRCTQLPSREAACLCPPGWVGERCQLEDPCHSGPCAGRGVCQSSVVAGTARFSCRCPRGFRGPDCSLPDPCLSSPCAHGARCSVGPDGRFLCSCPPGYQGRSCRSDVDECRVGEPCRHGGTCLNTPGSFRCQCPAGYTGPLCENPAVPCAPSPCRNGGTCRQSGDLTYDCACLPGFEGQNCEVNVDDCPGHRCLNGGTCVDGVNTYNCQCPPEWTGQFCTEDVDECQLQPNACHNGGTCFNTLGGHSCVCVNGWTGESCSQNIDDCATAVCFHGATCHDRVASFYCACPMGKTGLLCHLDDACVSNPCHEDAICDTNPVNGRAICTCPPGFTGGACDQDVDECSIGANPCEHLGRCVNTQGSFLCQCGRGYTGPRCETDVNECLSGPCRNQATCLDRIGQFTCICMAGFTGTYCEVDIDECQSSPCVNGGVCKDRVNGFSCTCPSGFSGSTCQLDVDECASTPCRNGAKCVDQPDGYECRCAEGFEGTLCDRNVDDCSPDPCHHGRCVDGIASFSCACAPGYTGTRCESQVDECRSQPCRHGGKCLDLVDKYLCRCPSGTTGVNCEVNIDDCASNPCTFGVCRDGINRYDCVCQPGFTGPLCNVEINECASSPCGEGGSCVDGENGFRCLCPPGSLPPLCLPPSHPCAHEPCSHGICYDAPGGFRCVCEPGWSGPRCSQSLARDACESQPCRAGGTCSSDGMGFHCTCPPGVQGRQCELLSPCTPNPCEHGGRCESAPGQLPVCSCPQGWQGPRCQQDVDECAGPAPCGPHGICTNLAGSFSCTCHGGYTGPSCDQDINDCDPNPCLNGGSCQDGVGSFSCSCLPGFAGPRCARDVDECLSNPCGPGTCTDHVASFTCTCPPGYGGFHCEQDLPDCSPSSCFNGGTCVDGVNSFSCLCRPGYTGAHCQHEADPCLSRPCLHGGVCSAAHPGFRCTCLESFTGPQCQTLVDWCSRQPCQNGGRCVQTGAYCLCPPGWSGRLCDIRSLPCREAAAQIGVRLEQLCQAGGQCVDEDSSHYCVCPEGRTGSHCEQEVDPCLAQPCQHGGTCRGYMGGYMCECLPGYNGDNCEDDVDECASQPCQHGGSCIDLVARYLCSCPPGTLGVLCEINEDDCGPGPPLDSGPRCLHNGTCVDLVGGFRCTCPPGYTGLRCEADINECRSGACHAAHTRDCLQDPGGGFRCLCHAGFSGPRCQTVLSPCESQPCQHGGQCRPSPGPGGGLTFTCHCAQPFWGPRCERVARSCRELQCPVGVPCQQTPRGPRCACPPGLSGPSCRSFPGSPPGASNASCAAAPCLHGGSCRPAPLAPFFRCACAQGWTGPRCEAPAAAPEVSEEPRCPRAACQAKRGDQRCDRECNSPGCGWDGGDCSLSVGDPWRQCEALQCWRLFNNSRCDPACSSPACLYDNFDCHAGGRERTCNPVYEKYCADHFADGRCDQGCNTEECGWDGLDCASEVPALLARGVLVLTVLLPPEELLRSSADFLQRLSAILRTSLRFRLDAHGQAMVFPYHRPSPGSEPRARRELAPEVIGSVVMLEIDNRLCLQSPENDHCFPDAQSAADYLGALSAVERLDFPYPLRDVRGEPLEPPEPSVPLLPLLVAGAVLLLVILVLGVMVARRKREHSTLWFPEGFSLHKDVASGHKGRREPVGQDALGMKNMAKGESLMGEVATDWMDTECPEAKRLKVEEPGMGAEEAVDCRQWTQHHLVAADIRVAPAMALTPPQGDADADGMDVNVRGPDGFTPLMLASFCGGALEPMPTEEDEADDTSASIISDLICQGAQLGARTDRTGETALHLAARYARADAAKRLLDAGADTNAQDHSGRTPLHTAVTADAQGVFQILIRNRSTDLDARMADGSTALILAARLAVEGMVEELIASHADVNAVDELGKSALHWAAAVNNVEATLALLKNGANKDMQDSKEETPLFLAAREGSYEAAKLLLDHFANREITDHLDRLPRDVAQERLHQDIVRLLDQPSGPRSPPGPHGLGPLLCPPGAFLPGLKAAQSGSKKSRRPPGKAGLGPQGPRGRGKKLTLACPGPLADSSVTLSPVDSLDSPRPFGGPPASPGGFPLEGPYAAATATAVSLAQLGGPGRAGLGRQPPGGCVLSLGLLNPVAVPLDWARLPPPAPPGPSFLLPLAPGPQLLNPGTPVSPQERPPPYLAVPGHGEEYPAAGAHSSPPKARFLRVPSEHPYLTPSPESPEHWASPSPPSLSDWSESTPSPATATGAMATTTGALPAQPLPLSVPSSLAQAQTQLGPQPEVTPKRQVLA

Row | Compound | composite z-score [1] | z-score [2] | z-score [3] | z-score [4] | composite z-score [5] | z-score [6] | composite z-score [7] | composite z-score [8] | composite z-score [9] | composite z-score [10]
1 | C=CCN1C(=O)[C@]2(O[C@H](CCO)[C@@H]([Si](C)(C)c3ccc(OC)cc3)[C@@H]2C)c2cc(N3C(=O)COc4ccccc43)ccc21 | 1.53 | 1.81 (inactive) | 0.0538 (inactive) | 32.6 (active) | 1.29 | 1.64 (inactive) | -0.192 | 0.679 | 0.763 | -0.12
2 | CCCNC(=O)[C@@]1(Sc2ccc(C)cc2)CC(=O)N(C(C)C)[C@@H]1c1ccc(CO)cc1I | 1.28 | -1.08 (inactive) | -0.877 (inactive) | 1.79 (inactive) | 2.73 | -0.157 (inactive) | 0.0444 | -0.719 | -1.2 | -0.252
3 | CCCCCCCCCCC(O)C1C=CC2C(=O)N(C)C(=O)C2N1Nc1cc(OC)c(OC)c(OC)c1 (stereo not given) | -0.415 | 0.692 (inactive) | 0.134 (inactive) | -1.17 (inactive) | 1.54 | -1.74 (inactive) | -0.161 | -1.3 | -0.713 | -0.189
4 | CCCCCN1CC=CC23O[C@@H]4C=CCOC(=O)[C@@H]4[C@H]2C(=O)N(CCO)[C@@H]3C1=O (stereo not given in full) | 0.487 | 0.15 (inactive) | -0.178 (inactive) | -0.175 (inactive) | 2.35 | -0.229 (inactive) | -0.244 | -1.25 | -0.195 | -0.235
5 | C=CCC(OC(C)=O)[C@@H]1[C@@H](N(Cc2cc3ccccc3o2)C(=O)c2ccc(-c3ccccc3)cc2)c2cc(OCCCO)ccc2N1C(=O)Cc1ccc(OC)cc1 (stereo not given in full) | -0.826 | 0.21 (inactive) | 0.443 (inactive) | 0.945 (inactive) | -0.299 | -1.02 (inactive) | -0.0766 | 0.18 | -0.364 | -0.0353
6 | CCN(CC)c1ccc(N2CC=CC34O[C@@H]5/C=C\CCC(C)OC(=O)C5[C@H]3C(=O)N(C(C)CO)[C@@H]4C2=O)cc1 (stereo not given in full) | 0.41 | 0.217 (inactive) | -1.41 (inactive) | -0.0932 (inactive) | -0.139 | 1.13 (inactive) | -0.149 | 0.07 | -0.419 | -0.206
7 | COCCOC(=O)N1C(=O)[C@@]2(c3cc(C#CC4(O)CCCCCC4)ccc31)[C@H](C(=O)N1CCN(c3ncccn3)CC1)[C@H]1C(=O)O[C@H](c3ccccc3)[C@H](c3ccccc3)N1[C@@H]2c1ccccc1OCCO | 1.2 | 2.56 (inactive) | 2.26 (inactive) | 7.55 (inactive) | 1.79 | -0.267 (inactive) | -0.0795 | 1.04 | 1.08 | 0.0436
8 | CCCCC(=O)N(CCN1CCOCC1)[C@@H]1CC(C(=O)NCCO)=C[C@H](Oc2c(I)cc(CO)cc2OC)[C@H]1O | 0.729 | 0.0164 (inactive) | -0.393 (inactive) | 0.0883 (inactive) | 0.322 | 1.3 (inactive) | -0.301 | 0.26 | 0.232 | -0.152
9 | CN1C(=O)C2C(C1=O)C1C=C(CCCO)C2C(c2cccs2)N1Cc1cc2c(cc1Br)OCO2 (stereo not given) | 1.54 | -0.653 (inactive) | -1.25 (inactive) | -0.631 (inactive) | 3.41 | 1.12 (inactive) | 0.0923 | 0.639 | 1.03 | 0.095
10 | NCCCCCNC(=O)[C@@H]1C[C@@H]2C(=O)N3CCC[C@H]3C(=O)N2[C@@H]1c1ccc(O)cc1 | 0.61 | 0.758 (inactive) | -0.986 (inactive) | 1.3 (inactive) | 1.97 | 1.05 (inactive) | 0.512 | 0.408 | 0.391 | 0.171
11 | COC(=O)[C@@]1(Cc2ccc(F)cc2)[C@H]2c3cc(C(=O)N(C)C)n(Cc4c(CO)[nH]cc(C)c4=O)c3C[C@H]2CN1C(=O)c1ccccc1 | -0.51 | 0.342 (inactive) | -0.392 (inactive) | 0.796 (inactive) | 1.63 | -0.893 (inactive) | 0.378 | -0.115 | -0.032 | 0.297
12 | C[C@@H]1ON(c2ccc(I)cc2)[C@H](c2ccc(OC(=O)OC(C)(C)C)cc2)[C@H]1C(=O)N1C(=O)OC[C@H]1Cc1ccccc1 | 1.35 | -0.0865 (inactive) | -1.73 (inactive) | 1.9 (inactive) | 2.08 | 1.77 (inactive) | -0.0736 | 0.447 | 1.02 | -0.0351
13 | COCCOC(=O)N1C(=O)[C@@]2(c3cc(C#CC4=CCCCC4)ccc31)[C@H](C(=O)N1CCCCCCC1)[C@H]1C(=O)O[C@H](c3ccccc3)[C@H](c3ccccc3)N1[C@@H]2c1ccc(OCCO)cc1 | 1.22 | 0.175 (inactive) | -0.534 (inactive) | 1.62 (inactive) | 0.973 | -0.909 (inactive) | 0.726 | 1.52 | 1.06 | 0.265
14 | CC(C)CNC(=O)[C@@]1(C)c2ccccc2C(=O)N(Cc2cc(C(F)(F)F)cc(C(F)(F)F)c2)[C@H]1c1ccc(CO)cc1 | 1.3 | -0.721 (inactive) | 0.4 (inactive) | -0.699 (inactive) | 1.16 | 0.497 (inactive) | 0.0481 | -0.558 | -0.966 | -0.1
15 | COc1cc(NN2C(C(O)c3ccccc3)C=CC3C(=O)N(C)C(=O)C32)cc(OC)c1OC (stereo not given) | 1.53 | 0.679 (inactive) | 0.529 (inactive) | 0.328 (inactive) | 2.98 | -0.852 (inactive) | 0.12 | 0.27 | 0.832 | -0.0581
16 | [N-]=[N+]=NCc1ccccc1C[C@@]1(C(=O)N2CCCCC2)N=C(c2ccc(OCCCO)cc2)O[C@@H]1c1ccccc1CN=[N+]=[N-] | 1.28 | -0.364 (inactive) | 0.78 (inactive) | 25.9 (active) | 2.46 | 0.76 (inactive) | 0.154 | -0.147 | 0.278 | -0.0833
17 | O=C1C2C=CC(C(O)c3cccc(O)c3)N(Nc3ccccc3)C2C(=O)N1c1ccccc1 (stereo not given) | -0.413 | 0.629 (inactive) | -0.581 (inactive) | 0.299 (inactive) | 2.92 | -0.542 (inactive) | 0.005 | -0.525 | 0.535 | -0.0416
18 | C[C@@]12COC[C@]13C=C(Br)[C@H](C2)[C@@]1(CO1)C3=O | -1.78 | -0.0556 (inactive) | -2.25 (inactive) | -0.0407 (inactive) | -2.15 | -0.768 (inactive) | -0.207 | -0.508 | -0.233 | -0.178
19 | CCCC=C(CCC)[C@@H](NS(=O)(=O)c1cccc2cccnc12)c1ccc(-c2ccccc2)cc1 | 1.55 | -0.221 (inactive) | 0.114 (inactive) | 0.638 (inactive) | 3.61 | -0.701 (inactive) | 0.104 | 1.07 | 1.06 | 0.06
20 | C=CCC(OC(C)=O)[C@@H]1[C@@H](N(Cc2ccc(-c3cccc(C(F)(F)F)c3)o2)C(=O)c2ccc(C)cc2)c2cc(OCCCO)ccc2N1C(=O)Cc1ccc(OC)cc1 (stereo not given in full) | -0.118 | 0.9 (inactive) | 0.145 (inactive) | 0.0453 (inactive) | -0.639 | 1.34 (inactive) | -0.131 | -0.0236 | -0.0141 | -0.0828
21 | O=C1C2C=CC(C(O)c3ccc(I)cc3)N(Nc3ccccc3)C2C(=O)N1c1ccccc1 (stereo not given) | 1.34 | -0.165 (inactive) | 0.912 (inactive) | 0.879 (inactive) | 3.31 | -0.882 (inactive) | 0.265 | -0.369 | 0.82 | 0.0352
22 | O=C1C2C=CC(C(O)c3ccco3)N(Nc3ccccc3)C2C(=O)N1c1ccccc1 (stereo not given) | -0.182 | 0.928 (inactive) | 0.0851 (inactive) | 0.662 (inactive) | 1.13 | -0.353 (inactive) | -0.147 | -0.569 | 0.504 | -0.192
23 | CN1C(=O)[C@@H]2[C@@H](CC(COc3ccccc3)=C([C@H](O)CCc3ccccc3)[C@@H]2CO)C1=O | -0.268 | 0.0937 (inactive) | -1.87 (inactive) | -0.537 (inactive) | -0.551 | 2.41 (inactive) | -0.0971 | -0.358 | -0.932 | -0.0947
24 | COCC1=C2[C@@H](CCc3ccccc3)OB(O)C[C@@H]2[C@@H]2C(=O)N(C)C(=O)[C@@H]2C1 | -0.0522 | -0.31 (inactive) | -1.56 (inactive) | -0.53 (inactive) | 0.332 | -0.817 (inactive) | -0.0141 | 0.0638 | 0.183 | -0.131
25 | COCCOC(=O)N1C(=O)[C@@]2(c3cc(C#CCC(C(=O)OC)C(=O)OC)ccc31)[C@H](c1ccc(OCCO)cc1)N1[C@H](c3ccccc3)[C@H](c3ccccc3)OC(=O)[C@H]1[C@@H]2C(=O)Nc1nc2ccccc2s1 | 1.57 | 2.28 (inactive) | 2.31 (inactive) | 4.03 (inactive) | 0.828 | 2.5 (inactive) | -0.122 | 0.994 | 1.1 | -0.04
26 | C=C(CCCC)C(=O)CC[C@@H](OC(=O)c1cccnc1)c1ccc(OCCO)cc1 | 1.48 | -0.405 (inactive) | -2.22 (inactive) | -0.861 (inactive) | 1.18 | -0.288 (inactive) | -0.113 | 1.93 | 0.952 | -0.0828
27 | COC(=O)C1N=C(c2ccc(OCCCO)cc2)N(c2ccccc2)O1 (stereo not given) | 0.433 | -0.686 (inactive) | -1.16 (inactive) | -0.417 (inactive) | 2.07 | 0.267 (inactive) | 0.156 | 0.981 | 0.698 | 0.271
28 | O=C1C[C@@](C(=O)NCC(F)(F)F)(c2ccc([N+](=O)[O-])cc2)[C@@H](c2ccc(CO)cc2)N1CC12CC3CC(CC(C3)C1)C2 | 1.55 | 0.263 (inactive) | -1.03 (inactive) | 1.77 (inactive) | 2.05 | -0.49 (inactive) | 0.426 | 1.26 | 0.614 | 0.751
29 | CN(C)C(=O)[C@@]1(Cc2ccccc2)COC(c2ccc(OCCCO)cc2)=N1 | 0.243 | -0.0054 (inactive) | -4.61 (inactive) | -1.59 (inactive) | 2.87 | 1.31 (inactive) | 0.137 | -0.955 | -0.451 | 0.0005
